This is a sample that favours compounds with a hit; in the whole collection about 3% have one here.
KKLEB cytotox: cytotoxicity in KKLEB CF airway cells, primary screen, cytotoxicity control for CF NF-kB inhibitor project, cell-based, uHTS, fluorescence assay plates. KKLEB CF airway cells viability, ATPlite luminescence, overnight; hits give low values; cells stimulated with P. aeruginosa culture filtrate. activity change (cytotoxicity), % at 5 µM. hit rate 0.36% among 360,000;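 active means corrected activity change at or below -50% at 5 µM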
TRPM1 prom inh: inhibitors of MITF-dependent TRPM1 promoter reporter, primary screen, cell-based, SK-MEL-5, single point, luciferase; SK-MEL-5 TRPM1 promoter luciferase, 24 h; inhibition, % at 12.5 µM; hit rate 0.83% among 330,000; AID 488899, 2010;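 active means mean inhibition across replicates of 60% or more, whatever share of single replicates reaches that level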
HIF-2a inh: HIF-2a reporter inhibitors, primary screen, luminescence, 786-0 RCC cells; hit rate 0.72% among 360,000; 786-0 RCC cells HIF-2a reporter, luciferase luminescence, overnight; AID 624352, 2012; inhibition, % at 18.8 µM;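 active means inhibition of the luminescence signal of 40% or more relative to plate controls, in a single-dose primary screen at 18.75 µM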
ABHD5 PLIN5 PPI: ABHD5-PLIN5 interaction inhibitors, primary screen, cell lysate, split luciferase complementation, luminescence; Perilipin-5 (Homo sapiens) + 1-acylglycerol-3-phosphate O-acyltransferase ABHD5 (Homo …; Split G. princeps luciferase complementation, 4 h; inhibition, % at 4 µM; hit rate 0.78% among 360,000;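 active means inhibition above the mean inhibition across every tested compound plus 3 SD, cut at about 22% in these data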;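 further: 0% = DMSO only wells and the 100% control is not disclosed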
Target sequence (Q00G26 whole entry, looked up): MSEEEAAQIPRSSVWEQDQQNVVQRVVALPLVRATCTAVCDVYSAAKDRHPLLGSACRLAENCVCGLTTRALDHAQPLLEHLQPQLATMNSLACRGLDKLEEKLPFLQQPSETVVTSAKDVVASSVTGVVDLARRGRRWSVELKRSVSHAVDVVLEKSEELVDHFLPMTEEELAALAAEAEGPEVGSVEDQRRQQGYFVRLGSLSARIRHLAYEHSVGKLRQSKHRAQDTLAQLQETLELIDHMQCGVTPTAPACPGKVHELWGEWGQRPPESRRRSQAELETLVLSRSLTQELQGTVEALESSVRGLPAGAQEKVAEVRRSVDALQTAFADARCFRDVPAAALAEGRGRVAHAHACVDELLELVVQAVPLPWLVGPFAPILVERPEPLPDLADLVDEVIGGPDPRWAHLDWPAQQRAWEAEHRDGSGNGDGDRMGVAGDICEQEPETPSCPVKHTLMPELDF
Target sequence (Q8WTS1 whole entry, looked up): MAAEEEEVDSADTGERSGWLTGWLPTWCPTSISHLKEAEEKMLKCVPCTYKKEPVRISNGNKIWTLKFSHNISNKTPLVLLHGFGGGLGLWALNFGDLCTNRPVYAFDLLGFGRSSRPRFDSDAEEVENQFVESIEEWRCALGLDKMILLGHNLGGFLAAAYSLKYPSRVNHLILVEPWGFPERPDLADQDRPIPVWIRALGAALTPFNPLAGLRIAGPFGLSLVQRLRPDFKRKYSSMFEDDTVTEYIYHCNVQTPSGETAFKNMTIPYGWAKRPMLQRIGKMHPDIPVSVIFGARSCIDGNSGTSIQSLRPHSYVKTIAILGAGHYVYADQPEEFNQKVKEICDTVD
CF NFkB inh: inhibitors of PAF-induced NF-kB signaling, primary screen, cell-based, GFP fluorescence, uHTS. inhibition, % at 5 µM. KKLEB NF-kB-GFP reporter, GFP fluorescence overnight. hit rate 0.86% among 360,000;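 active means at least 50% inhibition at 5 µM, scaled per plate between neutral and stimulator controls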;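 further: PAF is a Pseudomonas aeruginosa culture filtrate used as stimulus; plate controls were PAF-stimulated DMSO wells for no effect and unstimulated DMSO wells for full effect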
Peg3 promoter: Peg3 promoter-driven luciferase inhibitors, primary screen, cell-based, HeLa, luciferase luminescence; inhibition, % at 20 µM; hit rate 1.7% among 360,000; HeLa PEG-Prom luciferase reporter, overnight;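 active means inhibition of at least 50% at 20 µM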
* hit, by the source's call; . = not tested or not shown.

SMILES | KKLEB cytotox | TRPM1 prom inh | HIF-2a inh | ABHD5 PLIN5 PPI | CF NFkB inh | Peg3 promoter
Cc1ccc(NC2=C(Cl)C(=O)c3ccccc3C2=O)cc1 | 6.1 | 103.5* | -55.0 | 0.7 | 15.9 | 95.8*
CCc1nc2ccc(C(=O)O)cc2nc1CC | 8.1 | 3.3 | -13.7 | -5.5 | 5.9 | -130.0
COc1ccccc1NC(=O)COC(=O)c1c(NC(C)=O)sc(C)c1C | 12.3 | . | -43.5 | -3.2 | -27.7 | -5.8
O=S(=O)(Nc1cccc(S(=O)(=O)N2CCOCC2)c1)c1cccs1 | -0.8 | -17.7 | 12.1 | 3.1 | 0.5 | 8.2
N=c1n(CCCOc2ccc(Br)cc2)c2ccccc2n1CC(N)=O | -11.2 | -13.2 | 6.7 | 17.3 | 0.3 | 60.0*
S=C1NC[C@H](c2ccccc2)N1CCCCC1CCCCC1 | -10.1 | 0.6 | 3.4 | -6.2 | -12.8 | -1.6
CCOc1ccccc1/C=C/C(=O)c1ccc(Cl)cc1 | 2.7 | 5.1 | -23.7 | 2.5 | -3.1 | 12.5
CC1(C)c2[nH]c3ccccc3c2C[C@@H]2C(=O)N(Cc3ccc(F)cc3)C(=O)N21 | -12.3 | 4.0 | 3.7 | 9.2 | 6.4 | 62.0*
COc1cccc2sc(N(CCN(C)C)C(=O)/C=C/c3cccs3)nc12 | -19.8 | 46.8 | 23.3 | 19.8 | 36.0 | 13.1
COc1cc(CNC(C)c2ccccc2)cc(Br)c1OCc1ccccc1 (stereo unspecified) | -6.1 | 2.9 | 22.3 | 0.2 | 4.0 | 24.6
C[C@@H](N)C(=O)N[C@H]1CCC2C3CC=C4C[C@@H](O)CC[C@]4(C)C3CC[C@@]21C (stereo partly specified) | 1.0 | -13.1 | 6.7 | -2.3 | 2.7 | -1.3
CC(C)C(=O)N(c1ccc2oc(=O)sc2c1)S(=O)(=O)c1cccs1 | 29.1 | 1.6 | -2.7 | 30.1* | -6.9 | -6.7
O=C(C[n+]1cc(-c2ccccc2)n2c1CCCCC2)c1ccc(Cl)cc1 | -5.8 | 12.4 | -21.4 | 6.2 | 3.0 | 10.1
O=C1CCC/C=C\C[C@@H](CC(=O)N(CCO)Cc2ccccc2)C(=O)N[C@H](c2ccccc2)CO1 | -3.4 | 3.0 | 2.5 | 1.6 | -3.0 | 1.0
CCCc1cc(=O)oc2cc(C)cc(OCC(=O)N3CCC(C(=O)O)CC3)c12 | -2.1 | -0.4 | 9.6 | 2.4 | 7.1 | 4.8
Cc1ccc(S(=O)(=O)N2CCC(N3CCC(C)CC3)CC2)cc1 | -14.8 | -13.3 | 10.5 | -1.6 | -2.4 | 19.7
c1ccc(CNc2c3ccccc3nc3ccccc23)cc1 | -29.1 | 75.5* | 44.0* | 7.3 | -85.3 | 96.7*
O=C(CCl)Nc1cccc(Oc2ccccc2)c1 | -23.6 | 66.2* | 18.5 | 1.9 | -37.5 | 12.4
Cc1ccc(S(=O)(=O)N(C)C)cc1NC(=O)COc1ccccc1C(=O)Nc1ccccc1 | -16.6 | -0.8 | 13.4 | 1.1 | 15.0 | 59.9*
CSC1SCC2C(=O)N(C)C(C(C)C)C(=O)OCC(NC(=O)c3cnc4ccccc4n3)C(=O)NC(C)C(=O)N(C)C1C(=O)N(C)C(C(C)C)C(=O)OCC(NC(=O)c1cnc3ccccc3n1)C(=O)NC(C)C(=O)N2C (stereo unspecified) | -37.1 | 45.8 | 63.2* | -4.3 | 95.7* | 99.0*
CCc1c(C)nc2c(-c3ccccc3)c(-c3ccccc3)[nH]n2c1=O | 7.5 | 2.5 | 8.2 | 5.1 | -36.9 | 52.5*
O=C(/C=C/c1ccncc1)c1ccc(NC(=O)c2ccccc2F)cc1 | -5.8 | 11.9 | 31.4 | 95.0* | 71.9* | 103.4*
O=C(NNc1nc2ccc(Cl)cc2s1)c1cc(-c2cccs2)nc2ccccc12 | -18.9 | 6.3 | 14.4 | -18.0 | 37.5 | 87.1*
Cc1ccc(-c2cnc(C(O)c3ccc(Cl)c(Cl)c3)[nH]2)cc1 (stereo unspecified) | -7.9 | . | -2.7 | -0.4 | 3.2 | 12.2
CSc1ncccc1C(=O)NC(C)CCc1ccccc1 (stereo unspecified) | 16.0 | 2.2 | 13.0 | -10.3 | -10.4 | 22.3
SMILES | KKLEB cytotox | TRPM1 prom inh | HIF-2a inh | ABHD5 PLIN5 PPI | CF NFkB inh | Peg3 promoter
Cc1c(CC(=O)NCCCO)c(=O)oc2cc3c(cc12)CCC(C)(C)O3 | -2.3 | 3.7 | -9.8 | 2.4 | -21.3 | -16.4
C=CCC[C@@H](Cc1ccc(F)cc1)C(=O)OC[C@@H](Cc1c[nH]c2ccccc12)NC(=O)[C@H](CC=C)CC(=O)N(CCO)Cc1ccccc1 | -1.6 | 10.0 | 5.7 | -0.2 | 27.2 | 52.3*
Cc1cccc2c1c1ccc3c(c1n2C)C(=O)C=CC3=O | -1.4 | 93.8* | 6.0 | -10.0 | 0.4 | 93.3*
COc1ccc(C#Cc2c(-c3ccsc3)oc3ccc(N4CCOCC4)cc23)cc1 | -6.8 | -34.0 | -149.9 | -2.9 | 20.0 | -74.8
CN(C)CCN(C(=O)/C=C/c1cccs1)c1nc2c(F)cc(F)cc2s1 | -30.7 | 33.1 | 7.3 | 10.8 | 31.8 | 105.8*
CN(C)c1ccnc2sc(C(N)=O)c(N)c12 | -36.0 | -10.4 | 16.7 | -10.8 | 91.0* | -6.6
O=C1C(=O)N(CCS(=O)(=O)c2ccccc2)c2ccc(Cl)cc21 | -8.2 | 5.1 | 7.3 | -16.6 | -0.1 | 64.0*
NC1=NC[C@H](c2ccccc2)N1CCCCC1CCCCC1 | -25.8 | 14.9 | 6.8 | 3.1 | 4.6 | 99.8*
Cc1ccc(-c2nc(-c3ccccc3)no2)c(Cl)c1 | -79.9* | 49.3 | 61.4* | -0.9 | -2.0 | 9.0
Cc1ccc(S(=O)(=O)NCCC(=O)N2CCCCCCC2)cc1 | -2.8 | 7.5 | -5.5 | 11.7 | 3.3 | 12.8
CN(CCO)c1cnccn1 | 1.3 | -2.1 | 20.9 | -1.3 | -15.3 | 3.9
CC(=O)c1cccc(CN2CCCC(C(=O)Nc3ccc(-c4ccco4)cc3)C2)c1 (stereo unspecified) | 0.8 | -2.3 | 0.9 | 29.6* | -14.9 | -6.9
Cc1cc2nc(-c3ccc(SCC(=O)Nc4nccs4)nc3)[nH]c2cc1C | -59.2* | 74.1* | -155.2 | -5.2 | 57.8* | 14.3
Cc1ccc(NC(=O)/C=C/c2ccc([N+](=O)[O-])s2)cc1 | 7.2 | 81.9* | -58.1 | -3.1 | -42.2 | -72.2
Cc1ccc(NC(=O)c2ccccc2NS(=O)(=O)c2ccc(F)cc2)cc1S(=O)(=O)N1CCCCC1 | -25.5 | 30.5 | 11.4 | -10.4 | 48.0 | 52.5*
Cc1ccc(C(=O)NNC(=O)CSc2nnc3c(n2)[nH]c2ccc(F)cc23)cc1 | -5.7 | 13.7 | 4.7 | 8.5 | -16.2 | 55.1*
CCN(CC)C(=O)Cn1cc(C(=O)C(=O)NCCCn2ccnc2)c2ccccc21 | 8.5 | 8.0 | 15.2 | -3.2 | -12.3 | -3.5

High-throughput results (PubChem)
